Assay outcomes deposited in PubChem BioAssay by several laboratories.
Most compounds without a hit are left out; they make up all but 0.77% or so of the library.
Mtb RmlCD inh: inhibitors of Mycobacterium tuberculosis RmlC and RmlD coupled enzymes | RmlC+RmlD coupled enzyme assay, percent inhibition; primary screen in compound mixtures | AID 1533 | P9WH09+P9WH11 | inhibition, % at 3.6 µM | actives 0.03% (n = 160,000); in the data active = inhibition mostly above about 34%, no sharp cut-off; inconclusive = no clear call, values can overlap the other calls; inactive = mostly below about 22%
Target sequence (P9WH09 whole entry, looked up): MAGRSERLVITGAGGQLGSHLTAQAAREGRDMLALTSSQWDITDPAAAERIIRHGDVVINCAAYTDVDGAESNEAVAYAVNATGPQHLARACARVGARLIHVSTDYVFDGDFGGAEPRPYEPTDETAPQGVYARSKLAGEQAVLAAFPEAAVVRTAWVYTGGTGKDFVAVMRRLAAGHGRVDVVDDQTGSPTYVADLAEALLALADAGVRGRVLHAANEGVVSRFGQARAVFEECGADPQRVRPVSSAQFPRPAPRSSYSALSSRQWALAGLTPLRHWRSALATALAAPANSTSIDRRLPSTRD
Target sequence (P9WH11 whole entry, looked up): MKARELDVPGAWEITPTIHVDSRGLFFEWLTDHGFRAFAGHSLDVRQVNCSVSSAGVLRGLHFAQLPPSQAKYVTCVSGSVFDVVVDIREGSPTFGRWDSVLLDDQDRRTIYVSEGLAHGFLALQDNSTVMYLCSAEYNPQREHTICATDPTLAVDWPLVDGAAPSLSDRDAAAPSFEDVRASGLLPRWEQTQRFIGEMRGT
RecA splice inh: Mtb RecA intein splicing inhibition | P9WHJ3 | actives 0.75% (n = 290,000) | inhibition, % (concentration not given with the values) | cell-free RecA intein splicing, fluorescence; in the data active = inhibition above about 30%; inconclusive = no clear call, values can overlap the other calls;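 also: 0% = vehicle wells and 100% = reference inhibitor control wells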
GFP chromo cs: counter-screen GFP chromophore formation inhibition; cell-free GFP chromophore formation, fluorescence; EC50, µM; shares compounds with RecA splice inh; actives 83% (n = 2,100); call rule not given here
* = called active by the depositor; ? = inconclusive; · = no result shown.

SMILES | Mtb RmlCD inh | RecA splice inh | GFP chromo cs
CCSc1nnc(NC(=O)CCCOc2ccc(C)cc2)s1 | -8.3 | 1.4 | ·
O=S(=O)(Nc1cc(Sc2ncn[nH]2)c(O)c2ccccc12)c1ccccc1 | 4.4 | · | ·
COc1ccc(S(=O)(=O)Nc2ccccc2)cc1 | · | 1.9 | ·
O=C(Nc1ccc(F)cc1)NC1CCCc2ccccc21 (stereo not given) | · | -2.5 | ·
COc1ccc(/C=C2/C(=O)N(c3cccc(F)c3)N=C2C)c(OC)c1 | · | 46.1* | >38
COc1ccc(NC(=O)CCc2nnc3ccc(NCc4ccc5c(c4)OCO5)nn23)cc1 | · | 9.8 | ·
COc1ccc(/C=N/S(=O)(=O)CCc2ccccc2)c(OC)c1 | · | 1.5 | ·
OCCC#Cc1ccc(CN2CCN(Cc3ccccc3)C(CCO)C2)cc1 (stereo not given) | -4.7 | 3.5 | ·
CCCC(=O)OCCNc1cc(SCc2ccco2)c2nonc2c1[N+](=O)[O-] | 2.1 | 79.1* | 8.57*
CCC(Sc1ncnc2c1nnn2-c1ccc(F)cc1)C(=O)OC (stereo not given) | -2.5 | 3.4 | ·
COc1ccc(OC)c(-c2[nH]nc3c2C(c2ccco2)C(C#N)=C(N)O3)c1 (stereo not given) | · | 70.1* | 26.3*
O=C(O)/C=C/c1ccc(S(=O)(=O)N(CCO)CCO)cc1 | -9.6 | -1.3 | ·
c1ccc2oc(-c3csc(N4CCOCC4)n3)cc2c1 | -4.5 | -2.3 | ·
CC(=O)Nc1ccc(OC(=O)c2ccco2)cc1 | · | 32.7* | >38
COCCN(C(=O)COC(=O)Cc1coc2cc(C)ccc12)c1c(N)n(Cc2ccccc2)c(=O)[nH]c1=O | · | 1.9 | ·
CC1CCN(S(=O)(=O)c2ccc(C(=O)Nc3nnc(C4CC4)o3)cc2)CC1 | · | -2.4 | ·
CCOC(=O)C1=C(N)Oc2cc(O)ccc2C1c1cccc([N+](=O)[O-])c1 (stereo not given) | · | 5.7 | ·
COc1nc(N/N=C/c2ccc(-c3ccccc3[N+](=O)[O-])o2)nc(N2CCOCC2)n1 | 16.6 | 61.0* | 35.1*
COC(=O)c1cc2sc(Cl)cc2n1CC(=O)NCC1CCCO1 (stereo not given) | · | 1.4 | ·
CCO/C=C1/C(=O)N(C)C(=O)c2cc(OC)ccc21 | · | 85.0* | >38
O=C(c1ccc(F)cc1)N1CCN(c2ccc(N3CCOCC3)nn2)CC1 | 26.7 | -4.1 | ·
COc1ccc(NC(=O)CSc2ccccc2)cc1S(=O)(=O)N1CCOCC1 | · | 0.8 | ·
Cc1nn(-c2ccccc2)c2c1C(c1ccccc1)C(C#N)=C(N)O2 (stereo not given) | 12.0 | 54.1* | 28.9*
O=[N+]([O-])c1cc(S(=O)(=O)C(F)(F)F)ccc1Sc1nc2ccccc2[nH]1 | 5.8 | 81.6* | 1.47*
CC[n+]1ccc2cc(OC)c(OC)cc2c1Cc1ccc(OC)c(OC)c1 | 9.5 | 50.6* | >38
SMILES | Mtb RmlCD inh | RecA splice inh | GFP chromo cs
c1ccc(N=Nc2cn[nH]c2-c2ccco2)cc1 | 8.3 | 1.2 | ·
C#CCOCCOCCOCCNc1nc(N2CCN(C(=O)CCCCCCCCCCNC(=O)[C@H](CCCCN)n3cc(C[C@@H](C)CC)nn3)CC2)nc(N2CCN(C(=O)CCCCCCCCCCNC(=O)[C@H](CCCCN)n3cc(C[C@@H](C)CC)nn3)CC2)n1 | · | 65.5* | ·
CCN1Cc2c(/C=C/c3ccccc3)nc3ccc(OC)cc3c2N(c2cccc(Cl)c2)C1 | -3.8 | 34.4* | 23.4*
CCS(=O)(=O)N1CCC(C(=O)Oc2ccccc2OC)CC1 | · | -2.1 | ·
CC(=O)Nc1ccc2c(c1)N(S(=O)(=O)c1cccs1)CCC2 | · | -1.1 | ·
CCOc1ccccc1C1C(C#N)=C(N)Oc2n[nH]c(CC)c21 (stereo not given) | -276.5 | 32.5* | 32.6*
O=C(Oc1ccc(N2C(=O)CCC2=O)cc1)c1ccco1 | · | 30.5* | 0.606*
C/C(=N/NC(=O)c1ccncc1)c1cc2ccc(O)cc2oc1=O | -2.0 | · | ·
Cc1ccc(C(=O)Nc2ncc([N+](=O)[O-])s2)cc1 | · | 24.9 | ·
CC1(C)Cc2c(C#N)c(N)n(-c3ccccc3)c(=S)c2CO1 | 2.3 | -0.3 | ·
Cc1nc(CSc2nnc3scc(-c4ccccc4)n23)cs1 | · | 1.2 | ·
Oc1ccc2ccccc2c1C1Nc2cccc3cccc(c23)N1 | -0.1 | -2.0 | ·
COCCCNC(=O)/C(C#N)=C/c1cccc(NC(=O)c2ccccc2Cl)c1 | -9.3 | 5.9 | ·
COCCOC(=O)C1=C(C)N=C2SCCC(=O)N2C1c1ccc(OC(=O)c2ccco2)cc1 (stereo not given) | -11.1 | 33.1* | >38
CC(=O)Oc1ccc(C(=O)Nc2ccccc2C(=O)N2CCCC2)cc1 | · | -0.9 | ·
Nc1ccc(CCNc2ncnc3c2ncn3[C@@H]2O[C@H](CO)[C@@H](O)[C@H]2O)cc1 | · | -1.5 | ·
COc1ccc(Cc2c3cc(OC)c(OC)cc3cc[n+]2C)cc1OC | · | 1.7 | ·
COc1ccc(C(=O)c2c(C(F)(F)F)oc3c2C(=O)c2ccccc2C3=O)cc1 | · | 86.8* | 0.132*
CC(=O)Nc1cc(C(=O)OCC(=O)c2ccccc2)ccc1C | 1.7 | -1.1 | ·
COc1ccc(CCCNC(=O)C2CCC(=O)N(Cc3ccccc3F)C2)cc1 (stereo not given) | · | -0.7 | ·
CC(=O)c1cc(O)c2ccccc2c1O | 2.6 | 70.2* | 6.9*
O=C(O)c1ccccc1C(=O)Nc1ccc(-n2nc(C(F)(F)F)cc2C(F)(F)F)cc1 | -3.1 | -2.4 | ·
N#Cc1cc([N+](=O)[O-])c(-n2nnc3ccccc32)c([N+](=O)[O-])c1 | 2.4 | 94.1* | >38
CCCc1[nH]nc2c1C(CCc1ccccc1)C(C#N)=C(N)O2 (stereo not given) | · | 55.4* | 22.2*
CS(=O)(=O)N1CCCC(C(=O)Nc2ccc3c(c2)OCCO3)C1 (stereo not given) | -0.4 | -4.9 | ·
SMILES | Mtb RmlCD inh | RecA splice inh | GFP chromo cs
COc1ccc(N2C(=O)CSC23C(=O)N2CCCc4cccc3c42)cc1 (stereo not given) | · | 1.4 | ·
CCOc1ccc(S(=O)(=O)N2CCN(c3ccccc3OC)CC2)c2cccnc12 | · | 4.3 | ·
Cc1ccc(S(=O)(=O)Nc2ccc(O)c3ccccc23)c(C)c1 | · | 96.8* | 0.226*
O=S(=O)(Cc1nnnn1-c1ccccc1)c1ccc(Cl)cc1 | · | -1.4 | ·
CCn1c(SCC(=O)N2CCCCC2C)nnc1-c1ccc(S(=O)(=O)N2CCN(C)CC2)cc1 (stereo not given) | · | 0.3 | ·
CCOC(=O)C1=NN(C(=O)c2ccc(OC)cc2)C(O)(c2ccc(Cl)cc2)C1 (stereo not given) | · | 21.4 | ·
N#C/C(=C/c1ccncc1)c1nc2ccccc2s1 | -6.3 | 73.6* | 21.6*
COc1ccc(CNC(=O)C2CCCN2S(=O)(=O)c2ccc(S(=O)(=O)N(C)C)cc2)cc1 (stereo not given) | 6.0 | · | ·
CN(C)CCNC(=O)c1ccc(Cl)s1 | -2.7 | 5.7 | ·
O=[N+]([O-])c1cccc2c(N3CCOCC3)ccnc12 | · | 8.4 | ·
Nc1ccc2nc(Cc3ccccc3)[nH]c2c1 | 2.9 | 29.8* | >38
COC(=O)Cc1[nH]n(-c2ccccc2)c(=O)c1C(C)=Nc1ccccc1 | 3.7 | 3.5 | ·
CC1(c2cccs2)CC(c2cccs2)=C(C#N)C(=O)N1 (stereo not given) | 13.0 | 3.4 | ·
COc1ccc(C(=O)NCC(=O)Nc2ccc(-c3ccccc3)cc2)cc1 | · | -1.4 | ·
O=S(=O)(NCc1ccccc1)c1ccc(Cl)cc1 | 3.5 | -2.8 | ·
COc1ccc(N2C(=O)C(Cl)=C(N3CCN(Cc4ccccc4)CC3)C2=O)cc1 | · | 69.0* | 7.11*
